Test results: article PMC5540273 (PLoS ONE, 2017)

Test system: MAK
Conditions: concentration: 1 μM, replicates: in singlicate; n = 1
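Also: KINOMEscan kinase panel screen.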

Structure (SMILES)	%Inh
COc1ccc(Nc2nccc(N3CCC(NC(=O)Nc4cccc(OC)c4)C3)n2)cc1 (stereo not shown) [GSK1379742]	17%
Cc1ccc(C)c(NC(=O)NC2CCN(c3ccnc(Nc4ccc(F)cc4)n3)C2)c1 (stereo not shown) [GSK1379720]	6%
c1ccc(-c2n[nH]cc2Nc2ccnc3ccccc23)nc1 [GW694077]	0%
COc1cc(Nc2nccc(N3CCC(NC(=O)Nc4cccc(C(C)=O)c4)C3)n2)cc(OC)c1OC (stereo not shown) [GSK1379753]	30%
O=C(Nc1cccc(-c2nn3ncccc3c2-c2ccnc(Nc3ccccc3)n2)c1)c1c(F)cccc1F [GSK198271]	19%
c1ccc(-c2cnc3nccnn23)cc1 [AH20685]	33%
Cl.c1ccc(-c2ccc3c(Nc4ccc5[nH]ncc5c4)ccnc3c2)nc1 [GW440137]	21%
Fc1ccc(-c2ncn(C3CCNCC3)c2-c2ccnc(Oc3ccc(-c4ccccc4)cc3)n2)cc1 [SB-245391]	10%
Clc1ccc(-c2nn3ncccc3c2-c2ccnc(Nc3ccc4c(c3)OCCO4)n2)cc1 [GW829116]	0%
Cc1ccc(F)c(C(=O)Nc2cccc(-c3nn4ccccc4c3-c3ccnc(Nc4cccc(F)c4)n3)c2)c1F [GSK361061]	0%
CNC(=O)c1ccccc1Nc1nc(Nc2ccc(N3CCOCC3)cc2)ncc1Cl.Cl [GSK1576028]	11%
Cc1cccc(Nc2nc(N[C@H]3CCNC3)ncc2C(N)=O)c1.Cl [GSK2197149]	11%
CCn1c(-c2nonc2N)nc2c(C#CC(C)(C)O)nc(OC[C@H](N)c3ccccc3)cc21 [GSK943949]	0%
COc1cc(Nc2ncc3c(C)nc(-c4cc5ccccc5[nH]4)n3n2)cc(OC)c1OC [GW869516]	0%
Cl.NC(=O)c1cccc(Nc2nccc(Nc3ccc(Oc4c(Cl)cccc4Cl)c(Cl)c3)n2)c1 [GW659009]	27%
Cl.c1ccc(-c2ccc3c(Nc4ccc5[nH]ccc5c4)ccnc3c2)nc1 [GW440138]	1%
CN1CCN(CCCNc2nccc(-c3c(-c4ccc(F)cc4)nn4cc(C(F)(F)F)ccc34)n2)CC1 [GW621581]	3%
O=C(Nc1n[nH]c2cc(-c3ccoc3)ccc12)C1CC1 [SB-738481]	3%
COc1cccc(C2=C(Nc3ccc(Cl)c(C(=O)O)c3)C(=O)NC2=O)c1 [SB-390769]	100%

Structure (SMILES)	%Inh
COc1cccc(-c2ccc3c(NC(=O)C4CC4)n[nH]c3n2)c1 [SB-710903]	24%
COc1cccc(NC(=O)NC2CCN(c3ccnc(Nc4cc(OC)c(OC)c(OC)c4)n3)C2)c1 (stereo not shown) [GSK1379763]	23%
CN(C)S(=O)(=O)c1cc(-c2ccc3nccc(-c4cccc(S(N)(=O)=O)c4)c3c2)cnc1N [GSK1669921]	19%
Cn1cc(-c2ccc3c(c2)CCN3C(=O)Cc2cccc(F)c2)c2c(N)ncnc21 [GSK2603358]	27%
COc1ccc(CNC(=O)NC2CCN(c3ccnc(Nc4ccc(F)cc4)n3)CC2)cc1 [GSK1379788]	24%
O=C(Nc1cccc(-c2nn3ccccc3c2-c2ccnc(Nc3cccc(F)c3)n2)c1)c1c(F)ccc(F)c1Cl [GSK357952]	22%
Cl.Cl.NCC(NCc1ccc(-c2ccnc3[nH]ccc23)s1)c1ccccc1 (stereo not shown) [GSK1321565]	0%
CCc1ccc(-c2ccc3c(c2)-c2c(cnn2C)S(=O)(=O)N3C)cc1	14%
O=C(O)C(F)(F)F.O=C(O)C(F)(F)F.O=c1[nH]ccc2nc(N[C@@H]3CCCNC3)nc(Nc3ccc(S(=O)(=O)N4CCOCC4)cc3)c12 [GSK2177277]	0%
Cc1occc1-c1ncc(OC[C@@H](N)Cc2c[nH]c3ccccc23)cc1-c1ccc2[nH]nc(C)c2c1.O=C(O)C(F)(F)F [GSK682037]	3%
COCCOCCOc1cc2ncc3c4ccc(C#N)cc4[nH]c3c2cc1OC	0%
CN(C)Cc1ccc(-c2ccc3c(Nc4ccc(Oc5ccccn5)cc4)ccnc3c2)o1 [GW567148]	13%
Cc1ccc(C(=O)N2CC[C@@H](O)C2)cc1-n1c(C)cc(OCc2ccc(F)cc2F)c(Br)c1=O	0%
Cn1cc(-c2[nH]c3cc(NC(=O)[C@H](N)C4CCCCC4)cc4c3c2C=NNC4=O)cn1	0%
COc1cc(Nc2nccc(-c3c(-c4cccc(NC(=O)c5c(F)cccc5F)c4)nn4ncccc34)n2)cc(OC)c1OC [GSK327238]	12%
CC(=O)Nc1nc2cnc(Nc3cc(NC(=O)c4cccc(C5(C#N)CC5)c4Cl)ccc3C)nc2s1	0%
Cc1ccc(C(=O)Nc2ccc(Nc3ccnc4cc(-c5nccs5)ccc34)cc2O)cc1.Cl [GW494702]	46%
Nc1ncc(-c2cccnc2)c2scc(-c3ccc4c(c3)CCN4C(=O)Cc3ccccc3)c12 [GSK683281]	28%
